This passage reports AC50 and activity, negative = inhibition results from PubChem BioAssay AID1851 (National Center for Advancing Translational Sciences (NCATS), 2009).

Several values for one entry are separate records, joined by “and”; a condition that tells them apart may be missing. Equal entries are not always repeated. Screen size: about 16,000 compounds; about 4,000 (25%) were called active. Another 26% or so got no clear call; they are omitted. Calls follow the shape of the dose curve; as a rule, active = well fitted curve in the direction sought with a large enough effect; inconclusive = small, poorly fitted or top-dose-only effect, or effect the other way; inactive = no such curve, though single readings can be large or run the other way. A selection follows. A structure can be active in one record and inactive in another.
% is scaled to controls: 0 for no effect and ±100 for the full control effect.

For this assay, the target named is Cytochrome P450 2C9 (Homo sapiens) (UniProt P11712). Briefly: Cytochrome panel assay with activity outcomes. The settings on record: recombinant CYP, pro-luciferin dealkylation, luminescence, p450-cyp2c9; series mostly up to 57.1 µM. As to the method: The P450 gene superfamily is involved in the metabolism and clearance of xenobiotics. This assay used various human CYP P450 isozymes to measure the dealkylation of various pro-luciferin substrates to luciferin. The luciferin is then measured by luminescence after the addition of a luciferase detection reagent. Pro-luciferin substrate concentration in the assay was equal to its KM for its CYP P450 isozyme. Inhibitors and some substrates limit the production of luciferin, and decrease measured luminescence.
Cytochrome P450 2C9 (Homo sapiens), sequence (P11712 whole entry, looked up): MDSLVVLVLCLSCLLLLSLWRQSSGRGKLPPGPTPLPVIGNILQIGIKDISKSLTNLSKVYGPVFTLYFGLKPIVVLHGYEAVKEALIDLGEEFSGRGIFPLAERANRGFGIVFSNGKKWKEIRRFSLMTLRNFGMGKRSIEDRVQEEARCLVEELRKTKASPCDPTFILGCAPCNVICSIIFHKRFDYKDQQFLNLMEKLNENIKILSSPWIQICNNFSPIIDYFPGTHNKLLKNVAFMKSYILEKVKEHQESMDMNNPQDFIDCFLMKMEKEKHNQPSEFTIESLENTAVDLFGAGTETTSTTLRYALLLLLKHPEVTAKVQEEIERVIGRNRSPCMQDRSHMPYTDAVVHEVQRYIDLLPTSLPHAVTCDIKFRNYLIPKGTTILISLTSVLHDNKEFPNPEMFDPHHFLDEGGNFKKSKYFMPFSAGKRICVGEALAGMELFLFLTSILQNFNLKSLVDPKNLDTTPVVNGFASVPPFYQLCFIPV
NCGC Assay Protocol Summary:
1, Reagent, 2 uL, Isozyme and Pro-Luciferin
2, Library compounds, 23 nl, 40 uM to 0.24 nM dilution series
3, Controls, 23 nl, Isozyme specific inhibitor
4, Reagent, 2 uL, NADPH regeneration solution
5, Incubation time, 60 min, Isozyme specific temperature
6, Reagent, 4ul, Detection reagent
7, Incubation time, 20 min, Isozyme specific temperature
8, Detection, 1 sec, ViewLux luminescent read
The luciferase-based P450-GloTM Screening Systems were obtained from Promega (Madison, WI) for CYP 1A2 (V9770), CYP 2C9 (V9790), CYP2 C19 (V9880), CYP 2D6 (V9890), and CYP 3A4 Luciferin-PPXE (V9910) and were adapted for 1,536-well microplates and an automated protocol. The control compounds furafylline for 1A2 (F124), sulfaphenazole for CYP 2C9 (S0758), ketoconazole for CYP 2C19 (K1003), quinidine for 2D6 (Q3625), and ketoconazole for 3A4 (K1003) were purchased from Sigma Aldrich (St. Louis, MO). Recombinant P450 enzymes were obtained from baculovirus constructs expressed in insect cells (BD/Gentest).
Medium-binding white solid Kalypsys plates used. Mixtures kept on ice. 1A2: 10 nM 1A2, 100 uM Luc-ME, 100 mM KPO4; 2C9: 10 nM 2C9, 100 uM Luc-H, 25 mM KPO4; 2C19: 5 nM 2C19, 10 uM Luc-H EGE, 50 mM KPO4; 2D6: 5 nM 2D6, 30 uM Luc-ME EGE, 100 mM KPO4; 3A4: 10 nM, 25 uM Luc-PPXE. All amounts are reflected in their final concentration, working concentration is 2x.
NADPH regeneration solution: 1.3 mM NADP+, 3.3 mM glucose-6-phosphate, 3.3 mM MgCl2, 0.4 U/mL glucose-6-phosphate dehydrogenase for all isozymes, 200 mM KPO4 for 3A4. Mixture prepared at RT but kept on ice during automated run.
RT incubation in auxilliary plate hotel for 1A2, 2D6, and 3A4; 37C for 2C9 and 2C19.
Keywords: P450, CYP1A2, CYP2C19, CYP2C9, CYP2D6, CYP3A4, Luciferase, MLSMR, MLSCN, NIH Roadmap, qHTS, NCGC
With `c1ccc2c(c1)OC[C@@H](C1=NCCN1)O2`, the AC50 result was “inactive and 31.6 µM (active)”.
Consider `C/C=C1\C[N@@+]2(C)CC[C@@]34C(=C(C=O)[C@H]1C[C@H]32)Nc1ccccc14`, for which the activity, negative = inhibition result is “inactive”.
Still for that read-out and setting: under `CC(=O)NCCc1c[nH]c2ccccc12` stands “inactive”.
For `CCNC(=O)O/N=C(\C)c1sc(-c2ccccc2)nc1C`, the AC50 is 8.91 µM (active).
For the molecule `c1ccc2c([C@@H]3CCN(CCN4CCOCC4)C3)c[nH]c2c1`, the activity, negative = inhibition is -7.99% [at 11.4 µM] (inactive).
Still for that read-out and setting: the value for `NC(N)=NN=Cc1c(Cl)cccc1Cl` was “inactive”.
On the same count and under the same terms, under `Cc1cc(C)c(-n2c(O)c(C=NCCN3CCOCC3)c(=O)[nH]c2=O)c(C)c1` stands “inactive”; under `C=CCn1c(O)c(C(CC)=NC2CC2)c(=O)[nH]c1=O`, “inactive”.
For `c1ccc2cc(CC3=NCCN3)ccc2c1`, the activity, negative = inhibition entry is “inactive”.
Same read-out and setting: the value for `C[N+]1(C)[C@@H]2CC[C@H]1CC(OC(=O)c1c[nH]c3ccccc13)C2` (some centres undefined) was “inactive”; that for `CCC(=O)Nc1ccc(N2CCN(CC)CC2)c(Cl)c1` was “inactive”; that for `CCC(CC)C(=O)NC1CCSC1=O` (centres undefined) was “inactive”.
With `OCc1cnc[nH]1`, the activity, negative = inhibition result is “inactive”.
Regarding `O=c1cc(-c2ccc(O)c(O)c2)oc2cc(O)cc(O)c12`, the activity, negative = inhibition entry is “inactive”.
With `c1cc(CN2CC3(CCNCC3)C2)ccn1`, the activity, negative = inhibition result was “inactive”.
Take `COC1=C(C)C(=O)c2c(c(COC(N)=O)c3n2C[C@@H]2[C@@H]3N2C)C1=O` (some centres undefined): the activity, negative = inhibition was -23.6% [at 11.4 µM] (inactive).
Still for that read-out and setting: the value for `CC[C@@]1(O)C(=O)OCc2c1cc1n(c2=O)Cc2cc3ccccc3nc2-1` was “inactive”; that for `CCn1cnc2c(Nc3cccc(Cl)c3)nc(N[C@@H]3CCCC[C@H]3N)nc21` was “inactive”; that for `CC(C)Oc1cccnc1N(C)C1CCN(Cc2ccccc2)CC1` was “inactive”.
For the molecule `O=C(Oc1ccccc1)N1CCC2(CCCN(Cc3ccccc3)C2)CC1`, the activity, negative = inhibition entry is “inactive”.
With `Fc1ccc(C(OCCN2CCN(C/C=C\c3ccccc3)CC2)c2ccc(F)cc2)cc1`, the AC50 is 7.94 µM (active).
Turning to `O=c1c2ccccc2c2ccccc2c(=O)n1-c1cc2c3ccccc3ccc2c2ccccc12`, the concentration at half-maximal activity (AC50) was 0.316 µM (active).
With `S=C=Nc1cccc(C2(N3CCCCC3)CCCCC2)c1`, the activity, negative = inhibition result is “inactive”.
Same read-out and setting: under `O=C(Nc1ccccc1)N1CC[C@@]2(CCCN(C(=O)Oc3ccccc3)C2)C1` stands “inactive”.
On to `Cc1nc(N)sc1CCN`, for which the activity, negative = inhibition entry is “inactive”.
For the molecule `COC(=O)N1CCN(C(=O)Cc2ccc(Cl)c(Cl)c2)[C@H](CN2CCCC2)C1`, the half-maximal activity concentration (AC50) entry is “inactive and 12.6 µM (active)”.
`Cc1ccccc1-c1nc(CS(=O)CC(=O)N2CCC3(CC2)OCCO3)c(C)o1` (centres undefined): the AC50 was 5.01 µM (active).
For the molecule `O=C1CCCN1CC#CCN1CCCC1`, the AC50 is 2 µM (active).
Same read-out and setting: the value for `C=C(CC1(CNP(=O)(c2ccccc2)c2ccccc2)CC1)c1ccccc1` was 10 µM (active).
In the case of `c1ccc2c(c1)Sc1ccccc1N2C[C@H]1CN2CCC1CC2`, the activity, negative = inhibition is 8.95% [at 11.4 µM] (inactive).
The same measure, in the same setting: under `Oc1ccc2c3c1O[C@@H]1c4[nH]c5c(c4C[C@@]4(O)[C@@H](C2)N(CC2CC2)CC[C@]314)C[C@]1(O)[C@@H]2Cc3ccc(O)c4c3[C@@]1(CCN2CC1CC1)[C@H]5O4` stands “inactive”.
`C=CCn1c(O)c(C(C)=NCCCN2CCOCC2)c(=O)[nH]c1=O`: the activity, negative = inhibition entry is “inactive”.
As to `COc1cc2c(cc1OC)[C@@]13CCN4CC5=CCO[C@H](CC(=O)O)[C@@H]([C@H]1N2)[C@H]5C[C@H]43`, the activity, negative = inhibition is -2.18% [at 11.4 µM] (inactive).
Same read-out and setting: the value for `CC[C@]1(C2=NCCN2)Cc2ccccc2O1` was “inactive”.
Consider `Cc1nc(-c2ccc(-c3ccc(C(=O)N4CCc5cc6c(cc54)C4(CCN(C)CC4)CO6)cc3)c(C)c2)no1`, for which the AC50 entry is “inactive and 7.94 µM (active)”.
In the case of `O=[N+]([O-])c1cc(O)c(O)c([N+](=O)[O-])c1`, the half-maximal activity concentration (AC50) was 0.794 µM (active).
On to `C[C@H](N)c1cccc(Cl)c1Cl`, for which the activity, negative = inhibition result was “inactive”.
For the molecule `CCC(=Nc1cc(OC)ccc1OC)c1c(O)[nH]c(=O)[nH]c1=O`, the activity, negative = inhibition entry was “inactive”.
Consider `c1ccc(CCN2CCCCCC2)nc1`, for which the activity, negative = inhibition was -1.38% [at 11.4 µM] (inactive).
For `C=CCN1C[C@@H](C)N([C@H](c2ccc(C(=O)N(CC)CC)cc2)c2cccc(OC)c2)C[C@H]1C`, the activity, negative = inhibition entry is “inactive”.
Turning to `Clc1ccc(C(c2ccc(Cl)cc2)n2cc[n+](C[C@@H](OCc3ccc(Cl)cc3Cl)c3ccc(Cl)cc3Cl)c2)cc1`, the AC50 is 31.6 µM (active).
As to `C[C@]12CC[C@H]3c4ccc(O)cc4CC[C@@H]3[C@H]1CC[C@@H]2OC(=O)CCc1ccccc1`, the activity, negative = inhibition was -8.07% [at 11.4 µM] (inactive).
As for `CC(C)CC(=O)C[C@H](O)C(Cl)(Cl)Cl`, the activity, negative = inhibition is -21.3% [at 11.4 µM] (inactive).
Same read-out and setting: the value for `CCCN(CCC)C(=O)Cc1c(-c2ccc(Cl)cc2)nc2c(Cl)cc(Cl)cn12` was “inactive”.
The same measure, in the same setting: the value for `O=C(C1CC(=O)N(C2CCCC2)C1)N1CCC2(CC1)OCCO2` (centres undefined) was “inactive”.
`O=C(O)CNC(=O)[C@@H](CS)Cc1ccccc1`: the activity, negative = inhibition result is “inactive”.
Still for that read-out and setting: under `COC(=O)N1CCC2(CCN(CC(C)C)CC2)CC1` stands “inactive”.
The same measure, in the same setting: the value for `COCCCNC(=S)NC1CC2CCCC(C1)N2Cc1cccs1` (centres undefined) was “inactive”; that for `COC(=O)N1CCC2(CCCN(C)C2)CC1` was “inactive”.
